Out of some 340,000 compounds screened, about 1,000 (0.29%) were called active. No stated cut-off is given here; in the data, inconclusive means inhibition above about 29% without an active follow-up result; inactive means below that. Only a sample is shown. Measured potencies and affinities stand elsewhere.
Molecular target: Genome polyprotein (Dengue virus type 2 (strain 16681-PDK53)) (UniProt P29991)
Assay: flavivirus cap methylation enzyme inhibition – biochemical, confirmation dose response, primary screen (AID 588689)
Conditions: Dengue-2 NS5 methyltransferase capping enzyme assay, at 25 µM, stronger effect = higher value

SMILES	inhibition	inhibition (measured here: pilot screen replicate inhibition) [%]
Cc1ccc(C)n1Cc1ccccc1Cl	-24.6% (inactive)	–
C=CCNC(=O)COc1c(C)ccc(C)c1C	-2.27% (inactive)	–
CCOC(=O)N1CCC(N2C(=O)c3ccc(C(=O)NCCC(C)C)cc3C2=O)CC1	-0.65% (inactive)	–
O=C(Nc1ccc(C(=O)c2ccc(C(=O)O)c(C(=O)O)c2)cc1)c1ccccc1	6.21% (inactive)	–
O=C(O)c1ccc(NC(=O)C(c2ccccc2)c2ccccc2)cc1	-5.43% (inactive)	–
NC1=NN(c2c(Cl)cc(Cl)cc2Cl)C(=O)C1	-5.65% (inactive)	–
CC(C)(C)C(=O)NC1=NN(c2c(Cl)cc(Cl)cc2Cl)C(=O)C1	6.11% (inactive)	–
CC(C)/C=C/C(=O)N1CCC(N2CCC(C(=O)NCC3CCCO3)CC2)CC1 (stereo not drawn)	6.04% (inactive)	–
O=C(NCc1ccccn1)c1cccc(S(=O)(=O)N2CCc3ccccc32)c1	5.83% (inactive)	–
O=C(Nc1ccc(O)cc1C(=O)O)c1ccc2c(c1)C(=O)N(Cc1ccco1)C2=O	-4.89% (inactive)	–
Cc1c(NC(=O)c2ccc3c(c2)C(=O)N(Cc2ccco2)C3=O)cccc1C(=O)O	6.25% (inactive)	–
O=C1CSC(=S)N1/N=C/c1ccc2c(c1)OCCO2	-7.17% (inactive)	–
Cc1ccc(OCC(=O)NCCNC(=O)c2cnccn2)cc1C	-4.45% (inactive)	–
COc1ccccc1C(NC(C)=O)c1cc(Cl)c2cccnc2c1O (stereo not drawn)	-1.32% (inactive)	–
Oc1c(C(Nc2ccccn2)c2cccnc2)cc(Cl)c2cccnc12 (stereo not drawn)	-1.46% (inactive)	–
CCOCCSc1n[nH]c(=O)n1CCc1ccccc1	0.65% (inactive)	–
COC(=O)CCCC1=CC2=CC(=O)C(C)(OC(=O)C3CCCC3)C(=O)C2=CO1 (stereo not drawn)	-2.4% (inactive)	–
CCCCC1=CC2=CC(=O)C(C)(OC(=O)C3CCCC3)C(=O)C2=CO1 (stereo not drawn)	-4.96% (inactive)	–
O=C(Nc1ccccc1N1CCCCC1)C1CC(=O)N(c2ccccc2F)C1 (stereo not drawn)	-1.45% (inactive)	–
COCCNc1nc2ccccc2n2cnnc12	-9.27% (inactive)	–
O=[N+]([O-])c1cc(Br)c(Nc2ccccc2)c([N+](=O)[O-])c1	5.88% (inactive)	–
N#Cc1c2ccc([N+](=O)[O-])cc2[n+]([O-])n1-c1ccccc1	15.2% (inactive)	–
CCO[C@H]1OC(C(=O)N2CCN(C)CC2)=C[C@@H](c2ccc(C(F)(F)F)cc2)[C@@H]1CCCO	-3.14% (inactive)	–
CC1=NN(C(N)=S)C(=O)C1N=Nc1c(C)cc(C)cc1C (stereo not drawn)	-2.39% (inactive)	–
CC1=NN(C(N)=S)C(=O)C1N=Nc1ccc(Br)cc1 (stereo not drawn)	7.71% (inactive)	–
Cc1ccc(Sc2sc(=O)n(C)c2S(=O)(=O)c2ccc(C)cc2)cc1	-2.3% (inactive)	–
Cc1ccc(Sc2c(C)[nH]n(C(C)(C)C)c2=O)cc1	-4.77% (inactive)	2.59
